Vaccinia pol inh: inhibitors of vaccinia virus processive DNA synthesis (E9 polymerase) | normalized absorbance, % (no concentration beside the values) | AID 493162 | 46,000 tested, 0.94% active | in vitro processive DNA synthesis, absorbance read-out; active compounds read low; in the data active means normalized absorbance mostly below about 85%, no sharp cut-off; inactive means mostly above about 86%
Numbers stand for hits; n = inactive; ! = a repeat was not active. This excerpt belongs to a sample that is enriched for hits.

SMILES | Vaccinia pol inh
O=c1c(=O)n(Cc2ccc(Cl)cc2)ccn1Cc1ccccc1 | n
COC(=O)c1cc(=O)c2c(SC)nc(-c3ccccc3)nc2[nH]1 | n
O=C1CC(N2C(=O)C3CC=CCC3C2=O)C2COC1O2 (configuration not stated) | n
Cc1ccc(-c2nn(CC(=O)N(C)C)c(=O)c3ccccc23)cc1 | n
COc1ccc2[nH]c3c(N(C)C)ncnc3c2c1 | 64
O=C(O)c1ccccc1Nc1cccc(C(F)(F)F)c1 | 85!
CCOC(=O)C1CC(CC2OCCO2)=NO1 (configuration not stated) | n
CNC(=O)C1CCN(c2nc3ccccc3n3cccc23)CC1 | n
COc1ccc(Nc2nc(N3CCN(C)CC3)nc3ccccc23)c(OC)c1 | 53
Cc1nnc(Sc2cc(C(=O)NCCCN3CC(C)CC(C)C3)c3ccccc3n2)s1 (configuration not stated) | 69
O=c1cc(-c2ccc(O)cc2)oc2cc(O)cc(O)c12 | 85
CC1CCCCC1NC(=O)CN1N=C(c2ccccc2)CCC1=O (configuration not stated) | n
N#Cc1ccsc1NC(=O)c1ccc2ncsc2c1 | n
O=C1NC(=O)C(Cc2ccc(C(=O)O)cc2)S1 (configuration not stated) | n
CN(C)C(=O)n1nc2c3c(cccc31)C(=O)c1ccccc1-2 | n
CCC(=O)c1c(C)nc2n(Cc3ccccc3)c3ccccc3n12 | n
CC(=O)Nc1ccc(N=Cc2ccc(OC(=O)c3ccccc3Br)cc2O)cc1 | 82
COc1ccc(NC(C)=O)cc1C | n
O=C1NC(=S)S/C1=C/c1ccc(-c2cccc(C(F)(F)F)c2)o1 | 80
C[n+]1ccc(/C=C/c2ccc3c(c2)OCO3)c2ccccc21 | 60
CCOc1ccc(NC(=O)CN2C(=O)S/C(=C/c3ccc(Cl)cc3)C2=O)cc1 | n
CC[C@H]1OC(=O)[C@H](C)[C@@H](O[C@H]2C[C@@](C)(OC)[C@@H](O)[C@H](C)O2)[C@H](C)[C@@H](O[C@@H]2O[C@H](C)C[C@H](N(C)C)[C@H]2O)[C@](C)(O)C[C@@H](C)C(=O)[C@H](C)[C@@H](O)[C@]1(C)O | 23!
O=C1CNC(=O)N1/N=C/c1cccc2ccccc12 | n
O=C(CSC1=NCCS1)NC(=O)c1ccccc1 | n
CC(=O)Nc1ccc(Cl)c(Cl)c1 | n
SMILES | Vaccinia pol inh
CCSc1nc(C)c2cc(OC)ccc2n1 | n
CCC1CCCCN1CCCNC(=O)c1cc2c(s1)CSC2 (configuration not stated) | n
CC(O)CNc1ncnc2c1c(-c1ccccc1)cn2-c1ccccc1 (configuration not stated) | n
C[n+]1ccc(/C=C/c2ccccc2O)c2ccccc21 | n
O=C(Nc1ccc(OC(F)(F)F)cc1)Nc1cc(-c2ccccc2)[nH]n1 | n
Cc1cccc(C=Nc2c(C)n(C)n(-c3ccccc3)c2=O)c1 | n
O=C1NC(=S)S/C1=C\c1ccccc1C(F)(F)F | n
CS(=O)(=O)/N=C(\NC#N)c1ccccc1 | n
COc1ccc2nc(C)c3c(c2c1)OC(C)C3 (configuration not stated) | n
Cc1ccc(CC2SC(=O)NC2=O)cc1Cl (configuration not stated) | n
Cc1ccc(C(=O)NCCN2CCCC2)cc1 | n
O=S1(=O)CCC(N=Cc2ccc(-c3cccc(C(F)(F)F)c3)o2)C1 (configuration not stated) | n
CC(=C/C(=O)O)/C=C/c1ccccc1 | n
COc1ccc(C(=O)CCN2CCOCC2)cc1 | n
CCC(C(=O)Nc1c2c(nn1-c1ccc(F)cc1)CSC2)c1ccccc1 (configuration not stated) | n
CCOC(=O)c1cnc2ccc(C(=O)OC)cc2c1NCCN(C)C | 52
O=C(NCCN1CCCC1)C1=Cc2sc3c(c2CS1)CCCC3 | 74
Cc1ccc(N2CCN(C(=O)c3ccc(Br)cc3)CC2)cc1C | n
Cc1nc2c3ccccc3nc(NN3C(=O)CCC3=O)n2n1 | n
CN(CC(C)(C)NS(=O)(=O)c1ccccc1)C1CCCCC1 | n
CCC(=O)O[C@H]1[C@H](O[C@@H]2[C@@H](C)[C@H](O[C@H]3C[C@@](C)(OC)[C@@H](O)[C@H](C)O3)[C@@H](C)C(=O)O[C@H](CC)[C@@](C)(O)[C@H](O)[C@@H](C)C(=O)[C@H](C)C[C@@]2(C)O)O[C@H](C)C[C@@H]1N(C)C | n
CC1CCN(c2nn3c(N)c(/C=C4\C=Nc5ccccc54)c(=O)nc3s2)CC1 | n
O=S(=O)(c1cccc2cnccc12)N1CCCNCC1 | n
CCOC(=O)CCC(=O)O[C@H]1[C@H](O[C@@H]2[C@@H](C)[C@H](O[C@H]3C[C@@](C)(OC)[C@@H](O)[C@H](C)O3)[C@@H](C)C(=O)O[C@H](CC)[C@@](C)(O)[C@H](O)[C@@H](C)C(=O)[C@H](C)C[C@@]2(C)O)O[C@H](C)C[C@@H]1N(C)C | n
CC(=O)Nc1ccc(C(=O)OCC(=O)Nc2ccc3ccccc3c2)cc1 | n
SMILES | Vaccinia pol inh
COc1ccc(C(=O)NC(c2c(C)[nH]n(-c3ccccc3)c2=O)(C(F)(F)F)C(F)(F)F)cc1 | n
O=C(O)c1c(-c2ccccc2)oc2ccc(OCc3ccc(Cl)cc3)cc12 | n
O=C1CSC(=S)N1/N=C/c1cccnc1 | n
CN(CC(=O)NCc1ccccc1)S(=O)(=O)c1ccc2nc(-c3ccccc3)[nH]c2c1 | n
O=C(O)CNC(=S)N(Cc1cccs1)C1CCCCC1 | n
CCOC(=O)c1cnc2ccc(F)cc2c1NCc1cccnc1 | n
COC(=O)C1=C(C)N(c2ccccc2)/C(=C/c2cccc3ccccc23)C1=O | n
O=C(COc1cc(O)c2c(=O)cc(-c3ccccc3)oc2c1)c1ccccc1 | n
CC1CCCC(C)N1CCNc1nc2ccccc2c2nc(-c3ccccc3)nn12 (configuration not stated) | 59
O=C(c1[nH]c2ccccc2c1Sc1ccc(Cl)cc1)N1CCCC1 | n
CCCNC(=O)C1CCCN(S(=O)(=O)N2CCC3(CC2)OCCO3)C1 (configuration not stated) | n
COc1ccc2nc(N=C(N)N)nc(C)c2c1 | 36

Screens deposited in PubChem BioAssay by ICCB-Longwood Screening Facility, Harvard Medical School.
